45 sequences from the supplement of paper PMC11417369 can be followed below.

In all, about 25,000 sequences were measured (“ln(normalized median fluorescence intensity)”: median about 9.7, highest 2% from about 11 on). For the sample, the highest values were picked, then their nearest neighbours and some sequences at random.

The subject of this test is PfAP2-HC AP2 domain (GST-tagged). The test can be described thus: gcPBM binding intensity (ln(normalized median fluorescence intensity)); higher = stronger DNA binding. In short, it runs like this:
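GST-tagged P. falciparum DNA-binding domains, expressed in E. coli (about 25 μg on average), were applied for 1 h to an Agilent 4 × 180k array of primer-extended double-stranded 36-bp intergenic genomic probes plus negative controls. The binding buffer was 1× PBS with 1% milk, 0.2 mg/ml BSA, 0.5% salmon testes DNA and 0.03% Triton X-100. Bound protein was detected with Alexa488 anti-GST antibody and scanned at 488 nm. Binding intensity is the highest Masliner-normalised natural-log median intensity across replicate spots of either probe orientation.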
For “TAACTTAAATAATACATACACACATGTACATACAGA [CACACA_site1594]”, the “gcPBM binding intensity (ln)” value stood at 10.2.

Consider “AAAAAAAAAAAACACACACACACAAATATATAAAAA [CACACA_site1171]”, for which the “gcPBM binding intensity (ln)” value turned out to be 10.6.

On to “TAAGTATACGCATACACACACACACCCAAAAAAAAA [CACACA_site425]”, for which the “gcPBM binding intensity (ln)” value was 10.4.

As for “TACACGCAGAAACACACACACACACCCATATATATA [CACACA_site637]”, the “gcPBM binding intensity (ln)” value was found to be 11.4.

With “GAAGTATTATTAAAGCTGCACTTTTCTAAAATAAAC [GTGCAC_site9429]”, the “gcPBM binding intensity (ln)” value amounted to 9.5.

For the sequence “TTATAAATAAAAAATACACACATATATATATATATA [CACACA_site207]”, the “gcPBM binding intensity (ln)” value came to 9.57.

Consider “TGGGAATAAAAACACACACACACACCGATATATATA [CACACA_site5875]”, for which the “gcPBM binding intensity (ln)” value was determined as 11.3.

As for “TATATATAAATAAACACACACAAATATAATAAAAAA [CACACA_site3526]”, the “gcPBM binding intensity (ln)” value was 10.9.

Turning to “TTATTTTTATTATTTTGTATATATATTTATAGAAAA [XGTACX_negctrl_site465]”, the “gcPBM binding intensity (ln)” value is 9.28.

As to “AAAAAAAAAAGACACACACACACAAATACATACACA [CACACA_site6472]”, the “gcPBM binding intensity (ln)” value stood at 10.8.

On to “TACATATAAAAGTACACACACACACCCATATATATA [CACACA_site941]”, for which the “gcPBM binding intensity (ln)” value came to 11.

Take “ACCGTGGGAGGACACACACACACACGCACATATATA [CACACA_site6289]”: the “gcPBM binding intensity (ln)” value was 11.1.

For “TTATATATTTTTAGGTGTACTTTTTTTTTTTTTTTT [XGTACX_site8164]”, the “gcPBM binding intensity (ln)” value is 9.54.

With “CATATACTCGGACACACACACACACCGACAAAAAAA [CACACA_site4433]”, the “gcPBM binding intensity (ln)” value was determined as 11.1.

Take “AAGAATTATAGAAACACACATACATACAGACATACA [CACACA_site1943]”: the “gcPBM binding intensity (ln)” value is 10.1.

“TATCCATATTTGTTCACACACACACCGATTTATATA [CACACA_site5888]”: the “gcPBM binding intensity (ln)” value was determined as 10.2.

In the case of “CAGCTCTTAAGAATTACACACATATACACATATATA [CACACA_site7524]”, the “gcPBM binding intensity (ln)” value was 9.95.

In the case of “GTAAAATTAAAAATAACACACAAAAAAAAAAAAAAA [CACACA_site800]”, the “gcPBM binding intensity (ln)” value amounted to 9.85.

Take “ATATATATATTCCACACACACACAAAAAAAAAAAAA [CACACA_site3648]”: the “gcPBM binding intensity (ln)” value stood at 10.6.

As to “GTAAAAATAAAAACTGGTACACAAGTTGTTATAAAA [XGTACX_site502]”, the “gcPBM binding intensity (ln)” value turned out to be 9.76.

Regarding “TATACGCATATATAAACACACAAAAAAAAAAAAAAA [CACACA_site2026]”, the “gcPBM binding intensity (ln)” value worked out at 9.43.

“AAATACCTTATATATACACACTATGTTTTTCTTTTT [CACACA_site4792]”: the “gcPBM binding intensity (ln)” value was determined as 9.97.

On to “AATAAATATATGTACACACACAAATATATACATATC [CACACA_site1903]”, for which the “gcPBM binding intensity (ln)” value worked out at 10.2.

In the case of “TAGTAAAAGATATACACACACCAAAAAATATAATTA [CACACA_site7142]”, the “gcPBM binding intensity (ln)” value is 10.5.

Consider “TATAAATAAAAACACACACACATATATATATATATA [CACACA_site2319]”, for which the “gcPBM binding intensity (ln)” value is 10.4.

For the sequence “ACTTTTTAATATTTTAGTACACAGTAATTCTTACTA [XGTACX_site1425]”, the “gcPBM binding intensity (ln)” value was determined as 9.75.

With “TAAACATACATATACACACACACACCCACACCCACA [CACACA_site492]”, the “gcPBM binding intensity (ln)” value was determined as 11.6.

Regarding “AAGAAATATTTATACACACACACAAACATATAAATA [CACACA_site6981]”, the “gcPBM binding intensity (ln)” value turned out to be 11.1.

Turning to “TCATAGTAGAAACACACACACACACCCATATATATA [CACACA_site1737]”, the “gcPBM binding intensity (ln)” value was determined as 11.3.

On to “ATATATATATATATGTGTACTAATAAGGTTAAATAA [XGTACX_site1535]”, for which the “gcPBM binding intensity (ln)” value was 9.85.

As to “AATGTACACCCACCCACACACAAACAAATATATATA [CACACA_site5521]”, the “gcPBM binding intensity (ln)” value came to 10.3.

On to “ATAAATAAAAAACACACACACACACCCAAAAAAAAA [CACACA_site2624]”, for which the “gcPBM binding intensity (ln)” value is 10.7.

Turning to “AACTCACGAGGACACACACACATATATATATATATA [CACACA_site4711]”, the “gcPBM binding intensity (ln)” value is 10.2.

For the sequence “CATACATACAGACACACACACATATATATATATATA [CACACA_site2920]”, the “gcPBM binding intensity (ln)” value was determined as 10.7.

For “GGCATACACAGACACACACACACACCCACATATATA [CACACA_site591]”, the “gcPBM binding intensity (ln)” value worked out at 11.2.

In the case of “TATATATATATATATTGTACATAATGTATATATGTT [XGTACX_site3448]”, the “gcPBM binding intensity (ln)” value was 9.74.

As for ATAATATATACGTGTGTGCACATGACAAAAGCATAT, the “gcPBM binding intensity (ln)” value is 10.6.

“TGTATATTTGATTCATGTACATATTTTATTTTAACT [XGTACX_site5169]”: the “gcPBM binding intensity (ln)” value stood at 9.72.

In the case of “ATTTTTTCTTTTCGATGTACCCTTCTTATTCTTTAT [XGTACX_site3782]”, the “gcPBM binding intensity (ln)” value is 10.1.

Turning to “ATAAATAAATAAATAAATAAATAAATAAATATATAT [CACACA_negctrl_site1728]”, the “gcPBM binding intensity (ln)” value came to 9.74.

For “TACTTACATATAATAACACACAAGAAAAAAATAAAA [CACACA_site1033]”, the “gcPBM binding intensity (ln)” value came to 9.83.

With “AAAACAAATATATTAACACACAAACATATAAACAAA [CACACA_site6052]”, the “gcPBM binding intensity (ln)” value was determined as 10.4.

For “AGAGCATAATAAAACACACACATACATACCTATATA [CACACA_site6566]”, the “gcPBM binding intensity (ln)” value turned out to be 10.9.

As to “AAAAAAAAAAAAAACACACACACACGCAAATACATA [CACACA_site6474]”, the “gcPBM binding intensity (ln)” value amounted to 11.4.

In the case of “AAGGAAATATAATATACACACATAAGTGTACTTCTA [CACACA_site6079]”, the “gcPBM binding intensity (ln)” value is 9.81.
